In PubChem BioAssay (EPA / NIEHS):
Results filed as inconclusive are left out. Active and inactive are the calls of the source. Rule for the calls, unless noted: active = hit-call score of the fitted dose curve at least 0.9, where 1 is the maximum; inactive = score below 0.9.

Columns and labels:
[1] = Tanguay_ZF_120hpf_MUSC: Oregon State University Tanguay Lab 120 Hour Post-fertilization zebrafish Assay for Muscle Malformation (AID 2284401)
How it was run: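 Dechorionated Tropical 5D wild-type zebrafish embryos exposed statically from 6 to 120 hpf at 28C, one per well, in 0.64% DMSO. Muscle malformation scored present/absent by brightfield microscopy at 120 hpf, fitted against DMSO.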

[2] = CCTE_Shafer_MEA_dev_firing_rate_mean: CCTE's Neural Network Formation Assay for Mean Firing Rate, Shafer Lab (AID 2284031);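 note: curve fitted for loss of firing so AC50 reflects decreased mean firing rate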
How it was run: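 Developing rat cortical networks on MEA plates undergo 12-day compound exposure. Firing frequency, averaged across active electrodes, is integrated as area under the curve over four recording days, referenced to DMSO.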

[3] = CCTE_Shafer_MEA_dev_per_burst_spike_percent: CCTE's Neural Network Formation Assay for Percent of Spikes in a Burst, Shafer Lab (AID 2284032);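 note: fitted as a decrease in burst spike percentage below DMSO baseline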
How it was run: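 Rat primary cortical neurons on 16-electrode MEA wells, dosed from plating day 0 for 12 days with renewal on DIV 5 and 9; spikes-in-bursts percentage averaged over bursting electrodes, collapsed as AUC across days 5, 7, 9, 12; loss direction versus DMSO.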

[4] = CCTE_Shafer_MEA_dev_active_electrodes_number: CCTE's Neural Network Formation Assay for Number of Active Electrodes, Shafer Lab (AID 2284040; active = hit-call score of the fitted dose curve at least 0.9, where 1 is the maximum;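 note: potency for loss of active electrodes versus DMSO so lower counts are hits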)
How it was run: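 Rat cortical primary cultures, 1.5 x 10^5 cells/well, PEI-coated MEA, laminin drop. Continuous exposure DIV 0–12; full media/compound change DIV 5, 9. Readout: electrodes with mean firing ≥5 spikes/min; AUC across days; loss vs DMSO.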

[5] = CCTE_Shafer_MEA_dev_burst_rate: CCTE's Neural Network Formation Assay for Burst Rate, Shafer Lab (AID 2284042);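 note: potency for loss of burst rate below DMSO control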
How it was run: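 Rat primary cortical cultures on PEI/laminin MEA; compound from plating, re-dosed at DIV 5, 9 media change. Single-electrode bursts/recording length, well mean of active electrodes; AUC over DIV 5–12 recordings; loss-of-signal vs DMSO.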

[6] = CCTE_Shafer_MEA_dev_bursting_electrodes_number: CCTE's Neural Network Formation Assay for Number of Bursting Electrodes, Shafer Lab (AID 2284043; active = hit-call score of the fitted dose curve at least 0.9, where 1 is the maximum;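 note: potency is for loss of bursting electrodes relative to DMSO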)
How it was run: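 Primary rat cortical neurons were cultured on PEI-coated 48-well MEA plates (16 electrodes/well) and exposed from plating through day 12, with compound renewed at feeds on DIV 5 and 9. Electrodes bursting ≥1 per 2 min were counted on DIV 5, 7, 9, 12; trapezoidal AUC taken.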

[7] = CCTE_Shafer_MEA_dev_per_burst_interspike_interval: CCTE's Neural Network Formation Assay for Burst Interspike Interval, Shafer Lab (AID 2284044);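 note: mean spike spacing inside bursts as AUC over recordings on days 5 7 9 12; potency for a decrease of within-burst interspike interval below DMSO level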
How it was run: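 Mean interspike interval within single-electrode bursts, averaged over bursting electrodes, from rat cortical cultures on MEA plates recorded on days 5, 7, 9 and 12. Continuous compound exposure from plating; trapezoidal AUC fitted downward relative to DMSO.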

[8] = CCTE_Shafer_MEA_dev_interburst_interval_mean: CCTE's Neural Network Formation Assay for Mean Interburst Interval, Shafer Lab (AID 2284046);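 note: well-mean interburst interval of bursting electrodes as AUC over four recording days; curve fitted for decrease in interburst interval relative to DMSO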
How it was run: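 Rat cortical neurons, 1.5 x 10^5 cells/well, 48-well MEA; compound from day 0 through DIV 12, media and treatment renewed DIV 5/9. Recordings DIV 5, 7, 9, 12; well-mean interburst interval → trapezoidal AUC, loss direction vs DMSO.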

[9] = CCTE_Shafer_MEA_dev_network_spike_number: CCTE's Neural Network Formation Assay for Number of Network Spikes, Shafer Lab (AID 2284048);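 note: synchronized bursts across electrodes counted on days 5 7 9 12 and integrated as AUC; fit as a loss of signal meaning fewer network spikes than DMSO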
How it was run: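 Primary rat cortical neurons were seeded at 1.5 x 10^5 cells/well on PEI-coated 16-electrode MEA wells with laminin, exposed from plating day 0, compound renewed at DIV 5 and 9. Network spikes were recorded on days 5, 7, 9, 12 and summarized as trapezoidal AUC versus DMSO.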

[10] = CCTE_Shafer_MEA_dev_network_spike_peak: CCTE's Neural Network Formation Assay for Mean Number of Electrodes in Network Spike, Shafer Lab (AID 2284049);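 note: fitted for loss of signal meaning fewer electrodes in network spikes than DMSO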
How it was run: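 Continuous 12-day exposure of rat cortical cultures, starting at plating, on MEA plates. Endpoint: electrodes participating in network-spike peaks, AUC across DIV 5–12, DMSO as negative control.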

[11] = CCTE_Shafer_MEA_dev_spike_duration_mean: CCTE's Neural Network Formation Assay for Mean Spike Duration, Shafer Lab (AID 2284051);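 note: mean network spike duration pooled as area under curve over DIV 5 to 12 recordings; potency for a decrease in mean network spike duration versus DMSO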
How it was run: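 Rat cortical primary cultures, 48-well MEA (16 electrodes/well); compound from plating, renewed DIV 5, 9. Network spike duration (AxIS adaptive detector) recorded DIV 5/7/9/12, combined as trapezoidal AUC; loss direction vs DMSO.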

[12] = CCTE_Shafer_MEA_dev_network_spike_duration_std: CCTE's Neural Network Formation Assay for Standard Deviation of Network Spike Duration, Shafer Lab (AID 2284052);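 note: area under curve of spike duration SD across recording days 5 to 12; hits are decreases in network spike duration SD versus DMSO vehicle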
How it was run: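 Rat cortical cultures, 1.5 x 10^5 cells/well, exposed continuously from plating to DIV 12 with media/compound renewal at DIV 5, 9. Spontaneous activity recorded DIV 5/7/9/12, AxIS adaptive spike detector; AUC across days; negative direction vs DMSO.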

[13] = CCTE_Shafer_MEA_dev_per_network_spike_spike_number_mean: CCTE's Neural Network Formation Assay for Mean Number of Spikes in a Network Spike, Shafer Lab (AID 2284053);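 note: fitted as decrease in spikes per network spike relative to DMSO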
How it was run: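 Rat cortical primary cultures on 48-well MEA; compound from day 0, re-dosed with full media change DIV 5, 9. Recorded DIV 5, 7, 9, 12; spikes in 0.05 s window at network-spike peak ÷ total network spikes; AUC; loss vs DMSO.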

[14] = CCTE_Shafer_MEA_dev_LDH: CCTE's Lactate Dehydrogenase Assay for Cytotoxicity in the Neural Network Formation Assay, Shafer Lab (AID 2284068; active = hit-call score of the fitted dose curve at least 0.9, where 1 is the maximum;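 note: exposure for twelve days from plating with re-dosing on DIV 5 and 9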)
How it was run: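 Rat cortical primary neurons, MEA culture; dosing day 0–12, full medium plus compound exchange DIV 5, 9. Read-out: LDH enzyme activity, spectrophotometric. DMSO = negative control/baseline; signal loss → cytotoxicity.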

[15] = CCTE_Shafer_MEA_dev_AB: CCTE's Alamar Blue Assay for Cytotoxicity in the Neural Network Formation Assay, Shafer Lab (AID 2284083; active = hit-call score of the fitted dose curve at least 0.9, where 1 is the maximum;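 note: resazurin reduction fluorescence as viability of cultured neurons; twelve days of exposure from plating with re-dosing on DIV 5 and 9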)
How it was run: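 Rat cortical primary cultures, 1.5 x 10^5 cells/well on MEA; continuous compound exposure over 12 days of network development, re-dosed with full medium change DIV 5 and 9. Alamar Blue fluorescence; loss of signal = cytotoxicity vs DMSO baseline.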

[16] = CCTE_Shafer_MEA_dev_mutual_information_norm: CCTE's Neural Network Formation Assay for Mutual Information Normalization, Shafer Lab (AID 2284091);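 note: mutual information between electrodes summarised as area under curve across four recording days; potency is for a decrease in mutual information relative to DMSO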
How it was run: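 Rat cortical cultures, 48-well MEA, continuous exposure DIV 0–12 with full media/compound change DIV 5 and 9. Readout: inter-electrode mutual information, AxIS adaptive spike detection; AUC across DIV 5/7/9/12 recordings; DMSO baseline, negative fitting direction.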

[17] = CCTE_Shafer_MEA_dev_correlation_coefficient_mean: CCTE's Neural Network Formation Assay for Mean Correlation Coefficient, Shafer Lab (AID 2284093);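 note: well mean pairwise spike train correlation integrated as AUC over recording days 5 to 12; potency fitted for loss of correlation relative to DMSO vehicle wells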
How it was run: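 Rat cortical cultures, 1.5 x 10^5 cells/well, dosed from day 0 for 12 days. Spontaneous spikes recorded DIV 5/7/9/12; electrode-pair correlation coefficients averaged, AUC taken. Fit in loss direction vs DMSO.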

[18] = CCTE_Mundy_HCI_Cortical_Synap_Neur_Matur_NeuriteSpotCountPerNeuriteLength: CCTE's Synaptogenesis and Neurite Maturation Assay in rat cortical cells for Neurite Spot Count per Neurite Length, Mundy Lab (AID 2284210)
How it was run: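 Rat primary cortical cultures, glia arrested with AraC at DIV 5, were dosed with media change at DIV 7 and fixed at DIV 12. Synaptophysin puncta per MAP2-labelled neurite length were quantified by high-content imaging versus DMSO.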

[19] = CCTE_Mundy_HCI_Cortical_NOG_NeuriteLength: CCTE's Neurite Outgrowth Assay in rat cortical cells for Neurite Length, Mundy Lab (AID 2284213);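 note: neurites imaged about 48 to 50 h after chemical exposure began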
How it was run: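 Neurite length was read by high-content imaging of βIII-tubulin-labelled neurites in rat primary cortical cultures. Activity was fitted relative to DMSO.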

[20] = CCTE_Mundy_HCI_Cortical_Synap_Neur_Matur_NeuriteLength: CCTE's Synaptogenesis and Neurite Maturation Assay in rat cortical cells for Neurite Length, Mundy Lab (AID 2284214)
How it was run: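 Neurite length in rat primary cortical cultures is imaged after MAP2, synaptophysin and Hoechst staining. Dosing starts DIV 7, ending DIV 12; DMSO serves as negative control and baseline.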

[21] = CCTE_Mundy_HCI_Cortical_Synap_Neur_Matur_NeuriteSpotCountPerNeuron: CCTE's Synaptogenesis and Neurite Maturation Assay in rat cortical cells for Neurite Spot Count per Neuron Count, Mundy Lab (AID 2284215)
How it was run: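 High-content imaging counts synaptophysin puncta along MAP2-labelled neurites per neuron after chemical exposure of rat cortical cells from DIV 7 to termination at DIV 12 (AraC added DIV 5). Loss of signal relative to DMSO.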

[22] = CCTE_Mundy_HCI_Cortical_Synap_Neur_Matur_SynapseCount: CCTE's Synaptogenesis and Neurite Maturation Assay in rat cortical cells for Synapse Count, Mundy Lab (AID 2284218)
How it was run: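 Synapse count per neuron is measured in rat cortical neurons exposed to chemicals between DIV 7 and DIV 12, with glial growth arrested by AraC at DIV 5. Synaptophysin and MAP2 staining is imaged automatically; activity is fitted relative to DMSO.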

[23] = CCTE_Mundy_HCI_hN2_NOG_NeuriteCount: CCTE's Neurite Outgrowth Assay in human hN2 cells for Neurite Count, Mundy Lab (AID 2284219; active = hit-call score of the fitted dose curve at least 0.9, where 1 is the maximum)
How it was run: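 In this morphology assay, hNP1-derived neurons received test chemical 2 h post-plating and were fixed two days later in warm paraformaldehyde/sucrose containing Hoechst 33342. Neurites, labelled by rabbit anti-βIII-tubulin (1:800) and Alexa Fluor-488 (1:500), were counted automatically.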

[24] = CCTE_Mundy_HCI_hN2_NOG_NeuriteLength: CCTE's Neurite Outgrowth Assay in human hN2 cells for Neurite Length, Mundy Lab (AID 2284220; active = hit-call score of the fitted dose curve at least 0.9, where 1 is the maximum)
How it was run: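 Using βIII-tubulin immunofluorescence and Hoechst nuclear counterstain, this component quantifies neurite length in hNP1-derived neurons.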

[25] = CCTE_Mundy_HCI_hN2_NOG_NeuronCount: CCTE's Neurite Outgrowth Assay in human hN2 cells for Neuron Count, Mundy Lab (AID 2284221; active = hit-call score of the fitted dose curve at least 0.9, where 1 is the maximum)
How it was run: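 Read-out is the number of betaIII-tubulin-positive neurons imaged by automated high-content analysis, with DMSO as negative control.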

[26] = CCTE_Mundy_HCI_Cortical_Synap_Neur_Matur_CellBodySpotCount: CCTE's Synaptogenesis and Neurite Maturation Assay in rat cortical cells for Cell Body Spot Count, Mundy Lab (AID 2284223)
How it was run: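 High-content imaging counts synaptophysin puncta on neuronal cell bodies per neuron after MAP2/synaptophysin immunostaining. Rat primary cortical cells, glia arrested with AraC at DIV 5, were exposed DIV 7–12; signal decrease measured against DMSO.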

[27] = CCTE_Mundy_HCI_Cortical_NOG_NeuronCount: CCTE's Neurite Outgrowth Assay in rat cortical cells for Neuron Count, Mundy Lab (AID 2284236; active = hit-call score of the fitted dose curve at least 0.9, where 1 is the maximum;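 note: neurons counted by imaging betaIII-tubulin and Hoechst stained cortical cells; cells exposed to compound for about 48 hours before fixation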)
How it was run: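 Read-out: neuron number by high-content imaging of betaIII-tubulin (Alexa Fluor-488) and Hoechst-labelled rat primary cortical cells.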

[28] = CCTE_Mundy_HCI_hNP1_Casp3_7: CCTE's Caspase-Glo 3/7 Assay in human neuroprogenitor cells for Apoptosis, Mundy Lab (AID 2284240)
How it was run: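 Neuroepithelial-lineage stem cells from WA09 embryonic cells were treated with chemicals after 40–44 h of culture. Twenty-four hours later, caspase-3/7 activation was detected luminescently after a 30 min room-temperature reagent step, with DMSO as baseline.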

[29] = CCTE_Mundy_HCI_Cortical_Synap_Neur_Matur_NeuronCount: CCTE's Synaptogenesis and Neurite Maturation Assay in rat cortical cells for Neuron Count, Mundy Lab (AID 2284242; active = hit-call score of the fitted dose curve at least 0.9, where 1 is the maximum;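 note: neuron number from Hoechst nuclei and MAP2 staining by high-content imaging; hits reduce neuron count versus DMSO baseline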)
How it was run: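 Imaging-based neuron count in rat cortical cultures after chemical exposure from DIV 7 to DIV 12, with AraC added at DIV 5. Activity is fitted relative to DMSO.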

Measured: AC50

C=C(C)C(=O)OCCC(F)(F)C(F)(F)C(F)(F)C(F)(F)C(F)(F)C(F)(F)F
inactive: [1]

OCC(F)(F)C(F)(F)C(F)(F)C(F)(F)C(F)(F)C(F)(F)CO
inactive: [1]

O.O.O.O.O.[Cd+2].[Cd+2].[Cl-].[Cl-].[Cl-].[Cl-]
active: [2] 227 nM | [3] 316 nM | [4] 362 nM | [5] 188 nM | [6] 300 nM | [7] 812 nM | [8] 863 nM | [9] 117 nM | [10] 372 nM | [11] 295 nM | [12] 181 nM | [13] 226 nM | [14] 499 nM | [15] 458 nM | [16] 135 nM | [17] 246 nM | [18] 4370 nM | [19] 30800 nM | [20] 1840 nM | [21] 1620 nM | [22] 1670 nM | [23] 30000 nM | [24] 31600 nM | [25] 14100 nM | [27] 76600 nM | [28] 50000 nM | [29] 1240 nM
inactive: [26]
